From PubChem BioAssay (NCATS)
Results filed as inconclusive are left out. A number with no mark means an inactive call. Calls of active or inactive are those of the source. The call rests on the fitted dose curve; in most records, active means well fitted inhibition curve with a large enough effect; inconclusive means small, poorly fitted or top-dose-only effect; inactive means flat fitted curve, though single readings scatter.

Tests used:
[1] = Drug repurposing screens with cells derived from glioblastoma tumor samples (AID 1345199); details: GBM patient neurospheres viability, ATP luminescence, 48 h; further: nearly all actives have a fitted effect of over 40% in size
Procedure, shortened: (§1)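 Primary testing used CD133+ neurospheres from four GBM patients, seven concentrations, 48 h exposure and ATP-based viability; confirmation added three slower-growing patient lines.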

astro = control astrocytes; assay: as above; details: viability, ATP luminescence, 48 h; series mostly up to 45.9 µM
Procedure, shortened: as §1

[2] = at 20 µM (top of the series), tumour line C
[3] = at 21.2 µM (top of the series), tumour line B
[4] = at 21.2 µM (top of the series), tumour line D
[5] = at 45.9 µM (top of the series), tumour line B
[6] = at 46.1 µM (top of the series), tumour line C
[7] = at 45.9 µM (top of the series), tumour line D
[8] = at 46 µM (top of the series), tumour line A
On the % scale 0 is the no-effect control and ±100 the full control effect; potency means the concentration at half of the fitted maximal effect.

NC(=O)OCC(O)COc1ccc(Cl)cc1 (stereo not drawn) gave an activity, negative = cell killing [1, 2] of 0.2%, an activity, negative = cell killing [1, 3] of -15.4% and an activity, negative = cell killing [1, 4] of -22.6%. For the same compound, the Potency (astro) was “inactive”.
For CN(C)CCC(O)(c1ccccc1)c1ccccc1Cl (stereo not drawn), the activity, negative = cell killing [1, 5] was -11.1%, the activity, negative = cell killing [1, 6] was -17.6% and the Potency ([1]; tumour line A) was 11.2 µM (active). The Potency (astro) was “inactive”.
Work on CO/N=C(\C(=O)N[C@@H]1C(=O)N2C(C(=O)O)=C(CSC(=O)c3ccco3)CS[C@H]12)c1csc(N)n1 yielded an activity, negative = cell killing [1, 5] of -9.93%, an activity, negative = cell killing [1, 7] of -3.95% and an activity, negative = cell killing [1, 6] of -21.7%. For the same compound, the Potency (astro) was “inactive”.
For Cc1cccc(Nc2ncccc2C(=O)O)c1C, the activity, negative = cell killing [1, 5] was -17.7%, the activity, negative = cell killing [1, 7] was -8.87% and the activity, negative = cell killing [1, 6] was -27.1%. The Potency (astro) was “inactive”.
Work on Cc1ccc(C(C)(C)c2ccc(C)cc2)cc1 yielded an activity, negative = cell killing [1, 5] of -5.24%, an activity, negative = cell killing [1, 7] of -1.07% and an activity, negative = cell killing [1, 6] of -10.1%. For the same compound, the Potency (astro) was “inactive”.
Compound C=CC[N+]1([C@H]2C[C@H]3[C@@H]4CC[C@H]5C[C@H](O)[C@@H](N6CCOCC6)C[C@]5(C)[C@H]4CC[C@]3(C)[C@H]2OC(C)=O)CCCC1 has an activity, negative = cell killing [1, 5] of -3.03%, an activity, negative = cell killing [1, 7] of -12.4% and an activity, negative = cell killing [1, 6] of -21.7%. For the same compound, the Potency (astro) was “inactive”.
With C[C@]12CCC(=O)C[C@@H]1CC[C@@H]1[C@@H]2CC[C@]2(C)C=CC[C@@H]12 the activity, negative = cell killing [1, 5] was -7.67%, the activity, negative = cell killing [1, 7] was -11.4% and the Potency ([1]; tumour line A) was 20 µM (active). For the same compound, the Potency (astro) was “inactive”.
In the case of O=S(=O)(O)CCCS(=O)(=O)O, the activity, negative = cell killing [1, 5] is reported as -8.81%, the activity, negative = cell killing [1, 7] is reported as -10.4% and the activity, negative = cell killing [1, 6] is reported as -13.4%. For the same compound, the Potency (astro) was “inactive”.
For CO[C@H]1O[C@@H]2O[C@@]3(C)CC[C@H]4[C@H](C)CC[C@@H]([C@H]1C)[C@@]24OO3, the activity, negative = cell killing [1, 5] was -14.7%, the activity, negative = cell killing [1, 7] was 1.49% and the activity, negative = cell killing [1, 6] was -10.2%. For the same compound, the Potency (astro) was “inactive”.
For NC(=O)Oc1ccc(Cc2ccccc2)cc1, the activity, negative = cell killing [1, 5] was -5.11%, the activity, negative = cell killing [1, 7] was -13.8% and the activity, negative = cell killing [1, 6] was -22.5%. For the same compound, the Potency (astro) was “inactive”.
For CC(C)(COP(=O)(O)OP(=O)(O)OC[C@H]1O[C@@H](n2cnc3c(N)ncnc32)[C@H](O)[C@@H]1OP(=O)(O)O)C(O)C(=O)NCCC(=O)NCCS (stereo partly drawn), the activity, negative = cell killing [1, 5] was -4.74%, the activity, negative = cell killing [1, 7] was -6.02% and the activity, negative = cell killing [1, 8] was -28.8%. For the same compound, the Potency (astro) was “inactive”.
With C[Se]CC[C@H](N)C(=O)O the activity, negative = cell killing [1, 5] was -12.9%, the activity, negative = cell killing [1, 7] was -0.664% and the activity, negative = cell killing [1, 6] was -22.8%. For the same compound, the Potency (astro) was “inactive”.
C=CCCCCCCCCC(=O)OC gave an activity, negative = cell killing [1, 5] of -4.31%, an activity, negative = cell killing [1, 7] of -1.83% and an activity, negative = cell killing [1, 6] of 7.19%. For the same compound, the Potency (astro) was “inactive”.
CN[C@@H]1[C@@H](O)[C@@H](O[C@@H]2[C@@H](O)[C@H](OC3OC(CN)=CCC3N)[C@@H](N)C[C@H]2N)OC[C@]1(C)O (stereo partly drawn) showed an activity, negative = cell killing [1, 2] of 5.74%, an activity, negative = cell killing [1, 3] of -6.65% and an activity, negative = cell killing ([1]; at 21.3 µM (top of the series), tumour line A) of -25.4%. The Potency (astro) was “inactive”.
With CCCCC/C=C\CCC(=O)N[C@H]1[C@H](Oc2c3cc4cc2Oc2ccc(cc2Cl)[C@@H](O[C@@H]2O[C@H](CO)[C@@H](O)[C@H](O)[C@H]2NC(C)=O)[C@@H]2NC(=O)[C@H](NC(=O)[C@@H]4NC(=O)[C@H]4NC(=O)[C@@H](Cc5ccc(c(Cl)c5)O3)NC(=O)[C@H](N)c3ccc(O)c(c3)Oc3cc(O)cc4c3)c3ccc(O)c(c3)-c3c(O[C@H]4O[C@H](CO)[C@@H](O)[C@H](O)[C@@H]4O)cc(O)cc3[C@@H](C(=O)O)NC2=O)O[C@H](CO)[C@@H](O)[C@@H]1O the activity, negative = cell killing [1, 2] was -16.8%, the activity, negative = cell killing [1, 3] was -7.38% and the activity, negative = cell killing [1, 4] was -14.2%. The Potency (astro) was “inactive”.
With CCOC(=O)c1c[nH]c2cc(OCC(C)C)c(OCC(C)C)cc2c1=O the activity, negative = cell killing [1, 5] was -9.16%, the activity, negative = cell killing [1, 7] was -17.4% and the activity, negative = cell killing [1, 8] was -29.7%. The Potency (astro) was “inactive”.
Work on CCc1cn([C@H]2C[C@H](O)[C@@H](CO)O2)c(=O)[nH]c1=O yielded an activity, negative = cell killing [1, 5] of -28.6%, an activity, negative = cell killing [1, 7] of -5.04% and an activity, negative = cell killing [1, 8] of -8.93%. For the same compound, the Potency (astro) was “inactive”.
For C=CC1=C(C(=O)O)N2C(=O)[C@@H](NC(=O)/C(=N/OCC(=O)O)c3csc(N)n3)[C@H]2SC1 (stereo in doubt), the activity, negative = cell killing [1, 2] was 2.81%, the activity, negative = cell killing [1, 3] was -6.13% and the activity, negative = cell killing [1, 4] was -19.8%. For the same compound, the Potency (astro) was “inactive”.
With CC(=O)[C@H]1CC[C@H]2[C@@H]3C=CC4=CC(=O)CC[C@@]4(C)[C@H]3CC[C@]12C the activity, negative = cell killing [1, 2] was -18.4%, the activity, negative = cell killing [1, 3] was -29% and the Potency ([1]; tumour line A) was 3.55 µM (active). For the same compound, the Potency (astro) was “inactive”.
For NC(=O)c1cc[n+](CC2=C(C(=O)O)N3C(=O)[C@@H](NC(=O)C(c4ccccc4)S(=O)(=O)[O-])[C@H]3SC2)cc1 (stereo partly drawn), the activity, negative = cell killing [1, 2] was 7.27%, the activity, negative = cell killing [1, 3] was -0.0366% and the activity, negative = cell killing [1, 4] was -7.97%. The Potency (astro) was “inactive”.
Cc1cc(C)c(NC(=O)C[C@H](CC(=O)O)c2cccc3ccccc23)c(C(=O)N2CCC3(CCCC3)CC2)c1 gave an activity, negative = cell killing [1, 5] of -14%, an activity, negative = cell killing [1, 7] of 2.34% and an activity, negative = cell killing [1, 6] of -29.7%. For the same compound, the Potency (astro) was “inactive”.
Work on C#C[C@]1(O)CC[C@H]2[C@@H]3CCC4=C(CCC(=O)C4)[C@H]3CC[C@@]21C yielded an activity, negative = cell killing [1, 2] of -4.47%, an activity, negative = cell killing [1, 3] of -8.06% and an activity, negative = cell killing [1, 4] of -3.97%. The Potency (astro) was “inactive”.
